PubChem BioAssay AID1662 (Broad Institute, 2009)
Hit rate of the full screen: of about 300,000 compounds, about 4,000 (1.3%) were called active. For the sample, actives were picked, then their nearest neighbours and some compounds at random. Values without a mark were called inactive.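 How the source made its calls: active means mean replicate score, as percent of positive control median, at least 50; inconclusive means mean below 50 but one replicate at or above 50; inactive means mean and every replicate below 50.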

Test: kanamycin survival loss of SKKanGAS strain – BacTiter-Glo luminescence, streptokinase expression inhibitor project, primary screen (AID 1662);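 further: strain carries kanamycin resistance gene driven by streptokinase promoter and grows in 40 µg/ml kanamycin; loss of luminescence reflects streptokinase promoter inhibition or plain growth inhibition; 0% = median of DMSO wells and 100% = positive control at its reference dose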
Conditions: S. pyogenes SKKanGAS, kanamycin growth, 6 h, at 7.5 µM, hits give high values

Compound	inhibition
C=C(C)COc1ccc(-c2n[nH]c(C)c2-c2ccccc2)c(O)c1	62.3% (active)
N#Cc1ccc(OCc2nnc(-c3ccc([N+](=O)[O-])cc3)o2)cc1	4.26%
Cc1cccc(OC(=O)c2sc3ncn(C)c(=O)c3c2C)c1	82.2% (active)
CC(C)Cn1c(CCC(=O)O)ccc1-c1cccs1	-8.87%
CC(C)c1ccc(NC(=S)NNc2ccc(Cl)c(C(=O)O)c2)cc1	5.7%
COc1cc(C)c(S(=O)(=O)N2CCOCC2)c(C)c1C	0.811%
O=C(Nc1cn(-c2ccccc2)nc1-c1ccccc1)c1ccccc1	-2.24%
CCOC(=O)NNc1cc(C(F)(F)F)ccn1	0.731%
CC(C)CC1(C(=O)NCc2ccccn2)C=CCN1C(=O)c1ccccc1 (centres undefined)	-5.95%
COc1ccc(C(=O)/C=C/c2ccc(-c3ccccc3)cc2)cc1CSCC(=O)O	51.6% (active)
COc1ccc(-n2cc(-c3ccccc3)c3c(=S)nc[nH]c32)cc1	54.1% (active)
Cc1ccccc1NC(=O)CNc1ccccc1N1CCCCC1	9.21%
O=S(=O)(Nc1ccc(-c2ccc(N3CCOCC3)nn2)cc1)c1cc(Cl)ccc1Cl	18.8%
COc1cccc(/C(C)=N/Nc2ncc(Cl)cc2Cl)c1	-4.25%
S=C1Nc2cc(Cl)ccc2Sc2ccccc21	3.58%
O=S(=O)(Nc1cccc(-c2ccc(N3CCOCC3)nn2)c1)c1ccc(Cl)c(Cl)c1	53.5% (active)
COc1ccc(C(=O)NC(=S)N2CCCCC2c2cccnc2)cc1OC (centres undefined)	5.87%
O=C(NNC(=S)NCc1ccco1)C(c1ccccc1)c1ccccc1	12.9%
O=S(=O)(NC1CCCCC1N1CCCCC1)c1ccc(Cl)cc1 (centres undefined)	1.78%
CC(=O)N1CCOc2ccc(S(=O)(=O)N3CCN(c4cccc(C(F)(F)F)c4)CC3)cc21	2.46%
COC(=O)c1ccc(COc2ccc(/C=C/C(=O)c3ccc(OC)c(CSCC(=O)O)c3)cc2OC)cc1	-12.5%
COCCCNC(=O)C1CC(=O)N(CCc2ccc(F)cc2)C1 (centres undefined)	1.79%
COc1ccc(C(=O)NNC(=S)NC(=O)c2ccccc2[N+](=O)[O-])cc1	-1.63%
Cc1ccc2nnn(Cc3cccc(C(C)(C)C)c3O)c2c1	11.4%
